Results as given in PubChem BioAssay (EPA / NIEHS).
Values joined by “and” are separate entries in the source; they are usually repeats but may differ in a detail not shown here. Equal entries are not always repeated. Active and inactive are the calls of the source. Rule for the calls: active = hit-call score of the fitted dose curve at least 0.9, where 1 is the maximum; inactive = score below 0.9.

experiment: CCTE_Mundy_HCI_Cortical_Synap_Neur_Matur_CellBodySpotCount: CCTE's Synaptogenesis and Neurite Maturation Assay in rat cortical cells for Cell Body Spot Count, Mundy Lab (AID 2284223)
Method: CCTE_Mundy_HCI_Cortical_Synap&Neurite_Matur is a multiplexed, cell-based-readout assay that uses rat primary cortical cells with measurements taken at 288.33 hours after chemical dosing in a microplate: 96-well plate.CCTE_Mundy_HCI_Cortical_Synap_Neur_Matur_CellBodySpotCount is one of eight components of the CCTE_Mundy_HCI_Cortical_Synap&Neurite_Matur assay. It measures synaptogenesis and neurite maturation related to number of cell body-associated synapses (synaptophysin puncta) per neuron using High Content Imaging of fluorescently labelled markers.[…] Using a type of morphology reporter, loss -of-signal activity can be used to understand developmental effects.
Cells are plated onto 96 well plates and allowed 2 hr for attachment to the substrate. At days in vitro (DIV) 5, Cytosine Arabinoside (AraC) is added to arrest glial cell growth. Chemicals are dosed and a media change is performed at DIV 7 of differentiation and is continued through DIV 12 when the experiment is terminated. Cells are fixed with […] and Hoechst Dye. Cells are stained using Millipore Mouse anti-MAP2MAB3418 (1:800) and Millipore Rabbit anti-Synaptophysinsc-1750 (1:250) primary antibodies and Alexa Fluor-488 goat anti-mouse and AlexaFluor-546 goat anti-rabbit secondary antibodies to label neuronal cell nuclei, synapses and neurites. A Cellomics ArrayScan VTi HCS Reader is used for automated image acquisition and analysis of neurite outgrowth.

Row | SMILES | AC50 | outcome
1 | CCCCOC(=O)c1ccccc1C(=O)OCCCC | 89.5 µM (active) | 
2 | Cc1ccc(-c2c(Cl)nc(C#N)n2S(=O)(=O)N(C)C)cc1 | 87.8 µM (active) | 
3 | CC(C)(C)c1ccc(CSc2cnn(C(C)(C)C)c(=O)c2Cl)cc1 | 0.00106 µM (active) | 
4 | C=CCC1=C(C)C(OC(=O)C2C(C=C(C)C)C2(C)C)CC1=O (configuration not stated) |  | inactive
5 | COP(N)(=O)SC (configuration not stated) |  | inactive
6 | CCOC(=O)CC(SP(=S)(OC)OC)C(=O)OCC (configuration not stated) |  | inactive
7 | CNC(=O)ON=CC(C)(C)SC |  | inactive
8 | CCCCNC(=O)n1c(NC(=O)OC)nc2ccccc21 |  | inactive
9 | C=CC1(C)OC(=O)N(c2cc(Cl)cc(Cl)c2)C1=O (configuration not stated) |  | inactive
10 | COP(=S)(OC)Oc1nc(Cl)c(Cl)cc1Cl |  | inactive
11 | CCCCC(CC)COC(=O)c1ccccc1C(=O)OCC(CC)CCCC (configuration not stated) | 8.27 µM (active) and 7.64 µM (active) | 
12 | C=CCC1=C(C)[C@@H](OC(=O)[C@@H]2[C@@H](C=C(C)C)C2(C)C)CC1=O | 21.8 µM (active) | 
13 | COC(=O)N(OC)c1ccccc1COc1ccn(-c2ccc(Cl)cc2)n1 | 0.113 µM (active) | 
14 | CO/C=C(/C(=O)OC)c1ccccc1Oc1cc(Oc2ccccc2C#N)ncn1 | 5.6 µM (active) | 
15 | N#Cc1nn(-c2c(Cl)cc(C(F)(F)F)cc2Cl)c(N)c1S(=O)C(F)(F)F (configuration not stated) |  | inactive
16 | CCOc1cc(Oc2ccc(C(F)(F)F)cc2Cl)ccc1[N+](=O)[O-] | 14.3 µM (active) | 
17 | CN(C)C(=S)SSC(=S)N(C)C | 0.0783 µM (active) | 
